The source of these data is PubChem BioAssay AID651812 (National Center for Advancing Translational Sciences (NCATS), 2012).

Structures are written as SMILES. The campaign covered roughly 2,100 compounds. About 650 (31%) were called active. Inconclusive results (about 16%) are left out. The call rests on the fitted dose curve; in most records, active means well fitted inhibition curve with a large enough effect; inconclusive means small, poorly fitted or top-dose-only effect; inactive means flat fitted curve, though single readings scatter. The list shows a part of the results.
Potency means the concentration at half of the fitted maximal effect.

The assay can be described thus: qHTS for inhibitors of Vif-A3G interactions: Cherry picks. Further: nearly all actives have a fitted effect of over 80% in size. On activity, negative = fluorescence increase: % of control where 0% means no effect. The note with it: HeLa A3G-eYFP + Vif (tagged APOBEC3G with the HIV-1 protein that degrades it), 24 h; Potency: eYFP fluorescence increase; series mostly up to 36.9 µM; activity, negative = fluorescence increase: at the top concentration. Put shortly:
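Cherry-picked compounds tested at several concentrations on A3G-eYFP/Vif HeLa cells for 24 hours; loss of Vif-driven degradation read as eYFP fluorescence by cytometric plate imaging, 488 nm excitation, 500-530 nm emission.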
For orientation: qHTS replaces the single test concentration by a dilution series.
Take `N#CC1CC(c2ccccc2)Nc2cc(Cl)ccc2N1` (centres undefined): the “activity, negative = fluorescence increase” value is 1.23% (inactive). As for `COc1ccc2[nH]c3c(c2c1)CCNC3c1ccc([N+](=O)[O-])o1` (centres undefined), the Potency was 18.4 µM (active).

On to `CCN1C(=O)/C(=C/C=C2\N(CC)c3cc(S(=O)(=O)N(C)C)ccc3N2c2ccccc2)SC1=S`, for which the Potency is 4.44 µM (active).

Take `c1ccc(Nc2nc(-c3ccccn3)cs2)cc1`: the “activity, negative = fluorescence increase” value was -20.4% [at 46.1 µM] (inactive). `CCOc1ccccc1C1CC(c2cccs2)=NN1S(C)(=O)=O` (centres undefined): the Potency is 13 µM (active). For `O=C(N/N=C/c1ccc([N+](=O)[O-])o1)c1cn2ccc3ccccc3c2n1`, the “activity, negative = fluorescence increase” value is -24.5% (inactive).

With `COc1cc(C=C2C(=O)c3ccccc3C2=O)cc(OC)c1OC`, the “activity, negative = fluorescence increase” value was -7.56% [at 46.1 µM] (inactive). Turning to `CSc1nc(N)c(C#N)c(-c2ccccc2Cl)c1C#N`, the “activity, negative = fluorescence increase” value was -4.05% (inactive). As to `Cc1cc(N/N=C/c2ccc([N+](=O)[O-])o2)nc2ccccc12`, the Potency was 20.6 µM (active).

As for `COc1ccc(NC(=O)C2Cc3c(-c4ccc(NC(C)=O)cc4)ccnc3O2)cn1` (centres undefined), the “activity, negative = fluorescence increase” value is -12.1% (inactive). With `Cc1ccc(NC(=O)/C=C/c2ccc([N+](=O)[O-])s2)cc1`, the Potency is 7.31 µM (active). With `O=C(OC12CC3CC(CC(C3)C1)C2)c1ccc(NCc2cc(O)ccc2O)cc1`, the “activity, negative = fluorescence increase” value is 1.32% [at 46.1 µM] (inactive).

`Fc1ccc2nc3[nH]c4ccccc4c3nc2c1`: the Potency was 1.4 µM (active). As for `CN(C)c1ccc(/C=C2\C(=N)N3N=C(CC(=O)N4CCCCC4)SC3=NC2=O)cc1`, the Potency was 18.4 µM (active). As for `COc1ccc(C(=O)c2sc3nc4c(c(C(F)(F)F)c3c2N)CN(C(C)=O)CC4)cc1OC`, the Potency is 18.4 µM (active). As to `COc1ccc(-c2nnc(NC(=O)c3ccc([N+](=O)[O-])o3)o2)c(OC)c1`, the “activity, negative = fluorescence increase” value was -1.94% [at 46.1 µM] (inactive). Still for that read-out and setting: the same measure for `Cc1ccc(C=NNC(=O)c2cc(-c3cccnc3)nc3ccccc23)o1`: -9.91% (inactive). As for `Cc1ccc(C(=O)NC(=C(Cl)Cl)S(=O)(=O)c2ccccc2)cc1`, the “activity, negative = fluorescence increase” value was -9.1% (inactive).

`COc1ccc(NC(=S)Nc2ncccc2C)c(OC)c1`: the “activity, negative = fluorescence increase” value is 0.453% (inactive). The same measure, in the same setting: the same measure for `CCCn1nnc(NC(=S)NC(=O)c2ccccc2OC)n1`: 13.5% [at 46.1 µM] (inactive). Consider `CC[n+]1ccc(/C=C/c2c[nH]c3ccccc23)cc1`, for which the Potency was 14.6 µM (active). Take `COc1cccc(C(=O)c2sc3nc(-c4ccccc4)cc(C(F)(F)F)c3c2N)c1`: the Potency is 1.64 µM (active).

Take `COC1=C/C(=C/c2c(N)n3nc(-c4ccc(C)cc4)sc3nc2=O)C=CC1=O`: the Potency is 14.6 µM (active).

As for `Cc1cc(C)c(S(=O)(=O)Oc2ccccc2[N+](=O)[O-])c(C)c1`, the “activity, negative = fluorescence increase” value was -2.52% (inactive).

Regarding `Cc1cc(/C=C2\NC(=S)N(C)C2=O)ccc1N1CCCC1`, the Potency was 8.86 µM (active). For the compound `O=S(=O)(Nc1cccc2ncccc12)c1cccs1`, the “activity, negative = fluorescence increase” value is -9.28% (inactive). On the same count and under the same terms, the same measure for `O=C(c1ccccn1)C1CCCN(Cc2cn[nH]c2-c2cc3ccccc3o2)C1` (centres undefined): -0.654% (inactive); for `Cc1ccccc1NC(=O)CSc1nc2cc3c(cc2cc1C)CCC3`: -2.42% (inactive). Consider `Cc1[nH]c2ccccc2c1/C=C/c1cc[n+](C)cc1`, for which the Potency is 4.44 µM (active). In the case of `Cc1ccc(C=Nc2ccccc2C(N)=O)s1`, the “activity, negative = fluorescence increase” value was -5.29% (inactive).

In the case of `COc1cc(/C=C2/SC(=S)N(Cc3ccccc3)C2=O)cc(OC)c1O`, the “activity, negative = fluorescence increase” value was -23.4% (inactive). As for `Cc1cc(C)c(S(=O)(=O)N2CCCCC2CCNC(=O)C(=O)NCc2ccco2)c(C)c1` (centres undefined), the “activity, negative = fluorescence increase” value is -17.1% (inactive).

For `C/C(=N\NC(=S)NC(C)C)c1ccc(C(C)(C)C)cc1`, the “activity, negative = fluorescence increase” value is -8.17% [at 46.1 µM] (inactive). For `CN1CCC(OC(=O)c2cc3cc(Cl)cc(Cl)c3oc2=O)CC1`, the “activity, negative = fluorescence increase” value is -0.249% (inactive). Take `CCSC1=N/C(=C\C=C2/Oc3ccccc3N2CC)C(=O)S1`: the Potency was 14.6 µM (active). For the compound `COc1ccc(-c2cc3ccccc3oc2=O)cc1NC(=S)NC(=O)c1ccc2c(c1)OCCO2`, the “activity, negative = fluorescence increase” value is -29.6% [at 46.1 µM] (inactive). On to `CCn1c(CNC(=O)C23CC4CC(CC(C4)C2)C3)nnc1SCC(=O)Nc1ccc(OC)cc1`, for which the “activity, negative = fluorescence increase” value was -2.38% [at 46.1 µM] (inactive).

In the case of `Cc1cc(C)cc(C(=O)N2CC(=O)Nc3ccccc32)c1`, the “activity, negative = fluorescence increase” value is -15.5% (inactive). As to `O=C(CSc1nc2ccc(Nc3nc(N4CCOCC4)nc(N4CCOCC4)n3)cc2s1)Nc1ccccc1F`, the Potency is 5.8 µM (active). With `O=C(NCc1cccc(C(F)(F)F)c1)c1cccc2c1C(=O)c1ccc(N3CCC(Cc4ccccc4)CC3)cc1S2(=O)=O`, the Potency was 18.4 µM (active).

On to `COc1cc(C2Nc3ccc4ncccc4c3C3=C2C(=O)CCC3)ccc1O` (centres undefined), for which the “activity, negative = fluorescence increase” value was -1.83% (inactive). Same read-out and setting: the same measure for `NC(=O)c1cccc(-c2ccnc3c2CC(C(=O)NCc2ccco2)O3)c1` (centres undefined): -1.78% (inactive). Consider `C=CCn1cc(/C=C/c2cc[n+](C)cc2)c2ccccc21`, for which the Potency was 7.04 µM (active). Turning to `COc1ccc(C(=O)N2CCN(c3cccc(Cl)c3)CC2)cc1S(=O)(=O)NC1CC1`, the “activity, negative = fluorescence increase” value is -4.75% (inactive). On to `COc1ccccc1C(=O)N1CCN(c2cccc(Cl)c2)CC1`, for which the “activity, negative = fluorescence increase” value was -4.75% (inactive). Still for that read-out and setting: the same measure for `CC(C)c1ccc(C(=O)NCCCNC(=O)c2cnccn2)cc1`: -3.75% (inactive); for `Cc1ccc2c(c1C)NC(=O)CC(c1ccccc1O)=N2`: 3.28% [at 46.1 µM] (inactive). Regarding `CN(C)CCCNc1cc(N2CCN(C3CCCCC3)CC2)c2noc3c2c1C(=O)c1ccccc1-3`, the Potency is 20.6 µM (active). As to `CN(C)c1ccc(/C=C/c2ccncc2)cc1`, the Potency is 20.6 µM (active). `Cc1cccc(N2CCN(C(=O)c3ccncc3)CC2)c1C`: the “activity, negative = fluorescence increase” value was -12% (inactive). In the case of `CCOC(=O)N1CCN(/C=C(\C#N)c2nc3ccccc3s2)CC1`, the Potency was 18.4 µM (active). The same measure, in the same setting: the same measure for `Cn1c(N)c(-c2ccccc2)c2ccc([N+](=O)[O-])cc2c1=O`: 15.8 µM (active). With `O=c1oc2c3c4c(cc2c(C(F)(F)F)c1CCN1CCOCC1)CCCN4CCC3`, the Potency is 7.31 µM (active). `O=C(/C=C/c1ccco1)NC(=S)Nc1cccc(-c2nc3ccccc3o2)c1`: the “activity, negative = fluorescence increase” value was -10.6% (inactive). Same read-out and setting: the same measure for `Cc1ccc(NC(=O)C2CCN(S(=O)(=O)c3ccc(Cl)c(C(F)(F)F)c3)CC2)nc1`: -2.61% (inactive). `O=C1C(=Cc2ccccc2[N+](=O)[O-])Cc2ccccc21`: the “activity, negative = fluorescence increase” value was -41.4% [at 46.1 µM] (inactive). Take `CN(C)CCCN(C(=O)/C=C/c1cccs1)c1nc2ccc(F)cc2s1`: the “activity, negative = fluorescence increase” value is -28.8% [at 46.1 µM] (inactive). On the same count and under the same terms, the same measure for `CCN(Cc1ccccc1)c1ccc(/C=C(\C#N)c2ccccn2)cc1`: -5.57% [at 46.1 µM] (inactive). As to `COc1cc(C2Oc3ccccc3C=C2[N+](=O)[O-])cc(OC)c1OC` (centres undefined), the “activity, negative = fluorescence increase” value is 0.838% (inactive). As to `C=CCn1c(SCc2c(C)noc2C)nc2cc(C(=O)O)ccc2c1=O`, the “activity, negative = fluorescence increase” value was -21.4% (inactive). Turning to `COc1ccc2c(c1)c1nc3ccccc3nc1n2CC(=O)OC(C)C`, the Potency is 3.66 µM (active).

Consider `CN(C)c1ccc(/C=C(/C#N)C(=O)NCc2ccccc2)o1`, for which the Potency is 14.6 µM (active). Consider `Cc1ccc2oc(/N=C(\N)NC(=O)C(C)(C)C)nc2c1`, for which the “activity, negative = fluorescence increase” value is -6.59% [at 46.1 µM] (inactive). Consider `Nc1c(C(=O)C2CC2)sc2nc(-c3cccs3)cc(C(F)(F)F)c12`, for which the Potency is 2.31 µM (active).
